# Measurements: PubChem BioAssay (Tox21)
# Records with an inconclusive call do not appear. A number with no mark means an inactive call. Calls of active or inactive are those of the source. The call rests on the fitted dose curve; in most records, active means well fitted activation curve with a large enough effect in the signal ratio in the repeat runs (not every such curve was filed as active); inconclusive means weak or mixed curves, or effect the other way; inactive means no such curve, though single readings can be large or run the other way; the % refers to the signal ratio.
# Target: Peroxisome proliferator-activated receptor gamma (Homo sapiens) (UniProt P37231)
# Assay: qHTS assay to identify small molecule agonists of the peroxisome proliferator-activated receptor gamma (PPARg) signaling pathway (AID 743094)
# Conditions: HEK293H PPARg-UAS-bla, beta-lactamase FRET ratio, 17 h; series mostly up to 57 µM; activation: at the top concentration
# Description: U.S. Tox21 Program National Center for Advancing Translational Sciences [NCATS] NIH Chemical Genomics Center [NCGC] U.S. Environmental Protection Agency [EPA] National Institutes of Environmental Health Sciences [NIEHS] National Toxicology Program [NTP] U.S. Food and Drug Administration [FDA] Tox21 Assay Overview: The peroxisome proliferator-activated receptors (PPARs) are lipid-activated transcription factors of the nuclear receptor superfamily with three distinct subtypes namely PPAR alpha, PPAR delta (also called PPAR beta) and PPAR gamma (PPARg). All these subtypes heterodimerize with Retinoid X receptor (RXR) and these heterodimers regulate transcription of various genes. PPAR-gamma receptor (glitazone receptor) is involved in the regulation of glucose and lipid metabolism. To identify the compounds that activate PPAR-gamma signaling, GeneBLAzer PPAR gamma UAS-bla HEK293H cell line (Invitrogen, Carlsbad, CA, USA) containing a beta-lactamase reporter gene under control of the control of an upstream activator sequence (UAS) stably integrated into HEK293H cells was used to screen Tox21 compound library.
# Tox21 Assay Protocol Summary: PPARg-bla cells were dispensed at 3000 cells/6uL/well in 1536-well black wall/clear bottom plates using a Multidrop Combi (Thermo Fisher Scientific, Waltham, MA) dispenser. After the assay plates were incubated at 37C and 5% CO2 for 5 h, 23 nL of compounds dissolved in DMSO, positive controls or DMSO only was transferred to the assay plate by a Pintool station (Kalypsys, San Diego, CA). The assay plates were incubated at 37C for 17 h. After 1 uL of LiveBLAzerTM B/G FRET substrate was added using a Bioraptr Flying Reagent Dispenser (FRD) workstation (Beckman Coulter, Indianapolis, IN, USA), the plates were incubated at room temperature for 1 h, and fluorescence intensity was measured by an Envision plate reader (PerkinElmer, Shelton, CT).
# On the % scale 0 is the no-effect control and ±100 the full control effect; potency means the concentration at half of the fitted maximal effect.
# Chain of Peroxisome proliferator-activated receptor gamma (Homo sapiens) (P37231 whole entry, looked up): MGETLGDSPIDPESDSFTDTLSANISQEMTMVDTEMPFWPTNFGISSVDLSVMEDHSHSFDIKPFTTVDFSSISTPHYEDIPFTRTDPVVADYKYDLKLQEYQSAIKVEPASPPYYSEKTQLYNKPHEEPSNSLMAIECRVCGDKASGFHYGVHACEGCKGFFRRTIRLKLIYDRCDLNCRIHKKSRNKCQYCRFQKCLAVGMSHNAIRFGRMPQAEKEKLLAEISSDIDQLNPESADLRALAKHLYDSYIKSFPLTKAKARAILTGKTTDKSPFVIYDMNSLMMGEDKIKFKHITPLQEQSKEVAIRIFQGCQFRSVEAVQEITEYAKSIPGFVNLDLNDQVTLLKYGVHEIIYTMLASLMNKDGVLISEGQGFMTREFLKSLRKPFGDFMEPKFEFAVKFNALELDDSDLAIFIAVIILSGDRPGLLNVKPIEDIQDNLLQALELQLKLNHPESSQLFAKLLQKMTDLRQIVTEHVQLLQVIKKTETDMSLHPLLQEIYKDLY
Compound,activation,Potency
Cc1cccc(C(=O)O)c1O,2.23%,
O=S(=O)(O)c1ccc(N=Nc2c(O)ccc3ccccc23)cc1,-0.938%,
CC(CO)Oc1ccccc1 (stereo not given),-0.0101% [at 78.9 µM],
OC[C@@H](O)[C@@H](O)CO,1.25%,
c1ccsc1,-0.776%,
CC(=O)Oc1cc2c(s1)CCN(C(C(=O)C1CC1)c1ccccc1F)C2 (stereo not given),0.602%,
O=C(O)[C@H](O)[C@@H](O)[C@H](O[C@@H]1O[C@H](CO)[C@H](O)[C@H](O)[C@H]1O)[C@H](O)CO,-0.734% [at 26.2 µM],
ClCCl,0.825%,
O=C(/C=C/c1ccccc1)OC/C=C/c1ccccc1,0.564%,
OC/C=C/CO,-5.83%,
CCC(CC)C(C)CCOC(C)=O (stereo not given),0.563%,
CC(C)NC[C@@H](O)COc1ccc(CC(N)=O)cc1,0.268%,
C=C(C)c1cccc(C(=C)C)c1,-3.87%,
Cc1c(C)c2c(c(C)c1OC(=O)c1cccnc1)CC[C@@](C)(CCC[C@H](C)CCC[C@H](C)CCCC(C)C)O2,2.4%,
CCCCCc1ccc(Cl)cc1,-6.32%,
CCCCCCCCCCCCCC[N+](C)(C)Cc1ccccc1,-6.79%,
CCN1C(=O)c2ccccc2C1Nc1ccc(OCCN2CCCCC2)cc1 (stereo not given),-3.89%,
O[C@@H]([C@H](O)[C@H](O)CBr)[C@H](O)CBr,,inactive
CNc1ccc([N+](=O)[O-])cc1,-0.803%,
O=C1CCc2cc(OCCCCc3nnnn3C3CCCCC3)ccc2N1,1.04%,

Compound,activation,Potency
CN1CCN2c3ccccc3Cc3ccccc3C2C1 (stereo not given),0.749%,
Cl[Si](Cl)(c1ccccc1)c1ccccc1,0.342% [at 78.9 µM],
CN(C)Cc1cc(C(C)(C)C)c(O)c(C(C)(C)C)c1,-8.49%,
CCCCC(CC)COC(=O)CCCCC(=O)OCc1ccccc1 (stereo not given),0.569%,
COC(C)=O,,inactive
COc1cc(C)ccc1O,-0.799%,
CCCCOC(=O)CO,5.18%,
CC(=O)[C@H]1CC[C@H]2[C@@H]3CCC4=CC(=O)CC[C@]4(C)[C@H]3CC[C@]12C,-10.2%,
O=C(c1ccc(O)c(O)c1)c1ccc(O)cc1O,5.18%,
CCCCNS(=O)(=O)c1ccc(C)cc1,0.604%,
CN(C)c1ccc(C(=C2C=CC(=[N+](C)C)C=C2)c2ccc(N(C)C)cc2)cc1,,8.49 µM (active)
O=C(O)c1cc(O)c2ccccc2c1O,-10.3%,
CCC(CC)(CC(=O)Nc1cccc(/C=C/c2nc(C3CCC3)cs2)c1)C(=O)O,1.2%,
C1CCC(SSC2CCCCC2)CC1,2.54%,
CCCCCCCCCCOC(=O)c1ccccc1C(=O)OCCCCCCCC,-0.847%,
CCN(CCN)c1cccc(C)c1,,inactive
C=CCn1c(=O)n(CC=C)c(=O)n(CC=C)c1=O,-5.08%,
C[Si](Cl)(c1ccccc1)c1ccccc1,1.72%,
NC(=S)NC(N)=S,7.2%,
CC[C@H](C)COC(=O)/C=C/c1ccc(N=Cc2ccc(OC)cc2)cc1,-2.53%,
